Reference: PubChem BioAssay (NCATS)
Records with an inconclusive call do not appear. Where a call stands in place of a potency, no number is given. Active and inactive are the calls of the source. Unless noted, calls come from the whole dose curve; as a rule, active = well fitted curve in the direction sought with a large enough effect; inconclusive = small, poorly fitted or top-dose-only effect, or another doubt; inactive = no such curve, though single readings can be large; an effect the other way counts as inactive or inconclusive.

Legend:
[1] = AP1 Signaling Pathway (AID 357; active = well fitted curve in either direction with a large enough effect, not every such curve was filed as active;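 note: ME-180 reporter cells stimulated with EGF at its EC50 level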)
In short: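 Modulation of EGF-driven AP-1 transcription was assessed with a beta-lactamase reporter in ME-180 cells. Compound and EC50 EGF were co-incubated 5 hours at 37 °C before 2.5-hour CCF4 loading at room temperature and dual-emission reading.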

[2] = NFAT Signaling Pathway (AID 444; active = well fitted curve in either direction with a large enough effect, not every such curve was filed as active;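 note: carbachol stimulus at about its EC50 of 1 µM final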); details: Jurkat NFAT-bla M1, carbachol, beta-lactamase ratio, 5 h; at 17.2 µM (top of the series) unless noted
In short: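 Jurkat cells carrying an NFAT-driven β-lactamase reporter and co-transfected muscarinic M1 receptor were treated with compound plus carbachol (1 uM final, an EC50 level) for 5 h at 37 °C. CCF4 loading followed for 1 h at RT; 460/530 nm ratio gave %activity.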

[3] = Stat Signaling Pathway (AID 446; active = well fitted curve in either direction with a large enough effect, not every such curve was filed as active;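 note: ME-180 cervical cancer cells given 40 pM IL-6 alongside compound; SIE-controlled beta-lactamase reporter measured as 460/530 nm FRET emission ratio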)
In short: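 Reporter line: ME-180 cervical carcinoma, SIE-beta-lactamase. Treatment: compound with 40 pM IL-6, 5 hrs, 37 C, in low-serum OPTI-MEM with 10 mM HEPES pH 7.3. Detection: 460/530 nm fluorescence.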

[4] = molecular target: 3',5'-cyclic-AMP phosphodiesterase 4B (Homo sapiens) (UniProt Q07343); assay: qHTS Assay for Inhibitors of PDE-IV (AID 607; active = well fitted activation curve with a large enough effect in the main read-out, with a control signal flat, not every such curve was filed as active)
Sequence of 3',5'-cyclic-AMP phosphodiesterase 4B (Homo sapiens) (Q07343 whole entry, looked up): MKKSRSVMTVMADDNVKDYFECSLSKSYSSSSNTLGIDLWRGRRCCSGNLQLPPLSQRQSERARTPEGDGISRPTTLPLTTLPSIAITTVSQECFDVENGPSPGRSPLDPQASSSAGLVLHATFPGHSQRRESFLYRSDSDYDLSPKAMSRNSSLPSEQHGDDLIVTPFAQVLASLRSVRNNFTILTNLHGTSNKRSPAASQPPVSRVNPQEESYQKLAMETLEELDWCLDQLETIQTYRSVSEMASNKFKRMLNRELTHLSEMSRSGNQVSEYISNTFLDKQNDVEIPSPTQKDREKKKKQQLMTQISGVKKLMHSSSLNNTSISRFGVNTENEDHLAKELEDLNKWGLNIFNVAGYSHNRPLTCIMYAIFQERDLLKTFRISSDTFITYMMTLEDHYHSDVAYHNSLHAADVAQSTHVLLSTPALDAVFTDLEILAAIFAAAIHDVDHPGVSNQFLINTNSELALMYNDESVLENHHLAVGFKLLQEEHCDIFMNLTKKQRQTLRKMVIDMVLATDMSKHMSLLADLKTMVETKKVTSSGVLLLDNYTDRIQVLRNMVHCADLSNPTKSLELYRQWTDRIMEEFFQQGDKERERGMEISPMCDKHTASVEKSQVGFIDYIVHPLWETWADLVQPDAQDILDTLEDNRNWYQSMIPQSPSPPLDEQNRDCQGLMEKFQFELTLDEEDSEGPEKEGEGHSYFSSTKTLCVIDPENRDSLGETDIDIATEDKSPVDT
In short: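 Cell-based read-out of cAMP via a modified cyclic nucleotide-gated channel and membrane potential dye (535/590 nm) in HEK293 cells expressing PDE4 endogenously. Compounds tested up to 22.9 uM final; 100 uM RO 20-1724 reference.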

[5] = qHTS Assay for Lipid Storage Modulators (AID 1519; calls by dose curve); details: Drosophila S3 cells, BODIPY lipid droplet/cell ratio, laser cytometry, cells loaded with oleic acid
In short: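 Cells seeded at 5,000 per well were treated with compounds over a concentration series and loaded with oleic acid (400 uM, as added). Lipid droplet fluorescence (488 nm excitation, 500-530 nm channel) was read by laser-scanning cytometry and normalized to 20 uM Triacsin C.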

[6] = molecular target: Ubiquitin carboxyl-terminal hydrolase 1 (Homo sapiens) (UniProt O94782); assay: Inhibitors of USP1/UAF1: Pilot qHTS (AID 504865);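 note: rhodamine fluorescence freed from ubiquitin-rhodamine substrate followed over time; top concentration of the series differs between compounds; nearly all actives have a fitted effect of over 35% in size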
Sequence of Ubiquitin carboxyl-terminal hydrolase 1 (Homo sapiens) (O94782 whole entry, looked up): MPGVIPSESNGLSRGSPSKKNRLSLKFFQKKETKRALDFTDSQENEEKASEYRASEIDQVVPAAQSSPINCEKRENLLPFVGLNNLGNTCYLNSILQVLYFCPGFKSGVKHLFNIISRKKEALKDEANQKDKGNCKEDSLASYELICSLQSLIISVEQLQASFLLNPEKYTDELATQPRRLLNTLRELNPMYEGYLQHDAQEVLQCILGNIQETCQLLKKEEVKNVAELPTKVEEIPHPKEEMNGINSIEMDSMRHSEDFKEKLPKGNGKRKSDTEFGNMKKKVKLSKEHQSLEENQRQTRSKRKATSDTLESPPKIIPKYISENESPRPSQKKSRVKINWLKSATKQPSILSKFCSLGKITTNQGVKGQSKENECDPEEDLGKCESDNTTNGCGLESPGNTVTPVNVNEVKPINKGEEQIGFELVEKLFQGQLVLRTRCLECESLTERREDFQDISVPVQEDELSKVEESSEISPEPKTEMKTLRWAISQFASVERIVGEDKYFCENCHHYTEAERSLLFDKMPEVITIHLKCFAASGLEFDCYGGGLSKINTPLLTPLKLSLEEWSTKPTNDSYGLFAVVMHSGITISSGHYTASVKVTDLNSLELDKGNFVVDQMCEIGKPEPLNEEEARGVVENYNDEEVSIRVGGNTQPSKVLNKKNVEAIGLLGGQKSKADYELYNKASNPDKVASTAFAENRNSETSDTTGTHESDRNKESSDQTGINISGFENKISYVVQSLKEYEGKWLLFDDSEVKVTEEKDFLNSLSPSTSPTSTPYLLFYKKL
In short: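 Kinetic fluorescence assay: 1nM USP1/UAF1, 15 min compound preincubation, then 150nM Ub-Rho; 480/540 nm.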

[7] = molecular target: Luciferin 4-monooxygenase (Photinus pyralis) (UniProt P08659); assay: Biochemical firefly luciferase enzyme assay for NPC (AID 624030);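 note: purified P. pyralis luciferase at 10 nM with luciferin and ATP substrate; nearly all actives have a fitted effect of over 70% in size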
Sequence of Luciferin 4-monooxygenase (Photinus pyralis) (P08659 whole entry, looked up): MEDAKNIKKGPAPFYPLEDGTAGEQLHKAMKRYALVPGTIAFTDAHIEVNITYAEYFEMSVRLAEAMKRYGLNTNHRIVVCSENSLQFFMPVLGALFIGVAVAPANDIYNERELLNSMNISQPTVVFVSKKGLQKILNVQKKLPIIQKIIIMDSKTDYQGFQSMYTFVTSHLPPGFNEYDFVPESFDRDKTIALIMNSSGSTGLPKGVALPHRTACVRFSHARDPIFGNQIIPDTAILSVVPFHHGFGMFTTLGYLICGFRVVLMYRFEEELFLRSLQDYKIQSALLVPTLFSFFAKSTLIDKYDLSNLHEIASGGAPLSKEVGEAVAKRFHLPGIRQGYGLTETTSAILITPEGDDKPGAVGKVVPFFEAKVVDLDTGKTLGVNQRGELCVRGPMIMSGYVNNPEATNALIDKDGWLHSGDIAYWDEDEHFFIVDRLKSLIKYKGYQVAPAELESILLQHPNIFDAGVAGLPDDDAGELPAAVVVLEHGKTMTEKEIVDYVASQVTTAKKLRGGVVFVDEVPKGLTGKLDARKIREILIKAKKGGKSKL
In short: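 Counter-screen for direct inhibition of the luciferase enzyme by approved-drug library compounds, run at 10 nM enzyme in 50 mM Tris acetate (final). Luminescence was read within 5 min of enzyme-buffer addition and normalized to PTC124 versus DMSO (0%).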

[8] = S16 Schwann cell viability assay (CellTiter-Glo assay) (AID 624031);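 note: cellular ATP luminescence as a viability measure; nearly all actives have a fitted effect of over 70% in size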
In short: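 This viability control uses native rat S16 Schwann cells grown in DMEM plus 10% FBS. After a 24 h compound treatment at 37 °C, CellTiter-Glo luminescence reports ATP content, scaled against DMSO-treated and cell-free wells.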

[9] = qHTS profiling for inhibitors of Plasmodium falciparum proliferation (AID 504749); note: nearly all actives have a fitted effect of over 60% in size; details: P. falciparum in erythrocytes, SYBR Green DNA, 72 h
In short: (§1)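 Parasite proliferation within erythrocytes, 72 h exposure. Endpoint: SYBR Green I fluorescence after overnight lysis at room temperature. Controls: 0.29 uM artemisinin, DMSO.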

C2A = assay: as above; details: P. falciparum in erythrocytes, SYBR Green DNA, 72 h; series mostly up to 12.8 µM
In short: as §1

CP191 = assay: as above; details: P. falciparum in erythrocytes, SYBR Green DNA, 72 h; series mostly up to 12.8 µM
In short: as §1

CP247 = assay: as above; details: P. falciparum in erythrocytes, SYBR Green DNA, 72 h; series mostly up to 12.8 µM
In short: as §1

CP250 = assay: as above; details: P. falciparum in erythrocytes, SYBR Green DNA, 72 h; series mostly up to 12.8 µM
In short: as §1

CP256 = assay: as above; details: P. falciparum in erythrocytes, SYBR Green DNA, 72 h; series mostly up to 12.8 µM
In short: as §1

FAB9 = assay: as above; details: P. falciparum in erythrocytes, SYBR Green DNA, 72 h; series mostly up to 12.8 µM
In short: as §1

JCK = assay: as above; details: P. falciparum in erythrocytes, SYBR Green DNA, 72 h; series mostly up to 12.8 µM
In short: as §1

PC49 = assay: as above; details: P. falciparum in erythrocytes, SYBR Green DNA, 72 h; series mostly up to 12.8 µM
In short: as §1

[10] = molecular target: Mitogen-activated protein kinase 10 (Mus musculus) (UniProt Q61831); assay: JNK3 AlphaScreen Assay (AID 530; active = well fitted curve in either direction with a large enough effect, not every such curve was filed as active;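 note: kinase came from lysate of stimulated human HepG2 cells; signal reports phosphorylation of biotinylated GST-cJun 1-79 at Ser73 with 10 µM ATP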)
In short: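 Inhibitors reduce antibody binding to phosphorylated biotin-cJun, lowering AlphaScreen luminescence. Lysates from HepG2 cells pre-activated by IL-1beta plus TNF-alpha supplied JNK3; compounds were titrated.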

[11] = molecular target: Glucocorticoid receptor (Homo sapiens) (UniProt P04150); assay: GR-EFC Redistribution (AID 451; calls by dose curve; note: potency is the fitted concentration of half-maximal effect); details: CHO-K1 GR-EFC translocation, beta-gal luminescence, 2 h
Sequence of Glucocorticoid receptor (Homo sapiens) (P04150 whole entry, looked up, the tested form may be a part): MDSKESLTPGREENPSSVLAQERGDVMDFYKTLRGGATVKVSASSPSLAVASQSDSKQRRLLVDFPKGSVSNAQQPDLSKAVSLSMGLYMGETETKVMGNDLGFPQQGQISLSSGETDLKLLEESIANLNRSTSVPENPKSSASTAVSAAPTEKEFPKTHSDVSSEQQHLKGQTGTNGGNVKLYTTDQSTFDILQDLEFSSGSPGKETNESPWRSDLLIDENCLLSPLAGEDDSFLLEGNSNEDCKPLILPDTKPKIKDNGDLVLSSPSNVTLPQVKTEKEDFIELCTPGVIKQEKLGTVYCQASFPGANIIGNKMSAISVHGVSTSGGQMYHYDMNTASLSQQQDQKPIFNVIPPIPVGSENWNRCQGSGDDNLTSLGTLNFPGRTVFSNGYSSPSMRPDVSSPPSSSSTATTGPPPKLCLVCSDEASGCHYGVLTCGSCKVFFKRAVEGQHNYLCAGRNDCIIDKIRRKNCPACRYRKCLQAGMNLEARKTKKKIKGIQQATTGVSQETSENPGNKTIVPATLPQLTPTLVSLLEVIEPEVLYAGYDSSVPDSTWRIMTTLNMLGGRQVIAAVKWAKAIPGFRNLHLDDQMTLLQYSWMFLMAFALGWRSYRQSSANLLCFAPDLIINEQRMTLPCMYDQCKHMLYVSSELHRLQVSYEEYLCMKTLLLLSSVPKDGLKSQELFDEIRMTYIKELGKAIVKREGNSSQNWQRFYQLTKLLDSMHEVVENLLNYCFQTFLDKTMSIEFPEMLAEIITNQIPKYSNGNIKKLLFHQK
In short: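 CHO-K1 cells stably expressing nuclear-localized β-gal enzyme acceptor and GR fused C-terminally to the enzyme donor fragment; ligand-driven nuclear translocation restores β-gal by complementation. Compounds titrated up to 46 uM final, 2 h at 37 °C; luminescence read.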

[12] = molecular target: Glucocorticoid receptor (Homo sapiens) (UniProt P04150); assay: GR-GFP Redistribution (AID 450;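 active = compounds whose dose series gives a full or clear partial fitted curve of increased nuclear translocation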; note: potency is the fitted concentration of half-maximal effect); details: U2OS GR-GFP nuclear translocation, laser cytometry, 2 h
[13] = measured here: cell count channel max response
[14] = measured here: lipid channel max response
[15] = at 12.8 µM (top of the series), parasite line A
[16] = at 12.8 µM (top of the series), parasite line B

## c1ccc2c(c1)CCC[C@@H]2C1=NCCN1
[1]
  outcome: inactive
[2]
  activity change, negative = inhibition: 4.55% (inactive)
[3]
  outcome: inactive
[4]
  outcome: inactive
[5]; at 25.7 µM (top of the series)
  activity change, negative = inhibition: 1.29% (inactive)
[5]; [13]
  max response: 4.77%
[5]; [14]
  max response: 6.92%
[6]
  Potency: inactive
[7]
  Potency: inactive
[8]
  outcome: inactive
[9]; at 28.7 µM (top of the series), parasite line A
  activity, negative = inhibition: 13.7% (inactive)
[9]; at 28.7 µM (top of the series), parasite line B
  activity, negative = inhibition: -0.664% (inactive)
C2A
  Potency: inactive
CP191
  Potency: inactive
CP247
  Potency: inactive
CP250
  Potency: inactive
CP256
  Potency: inactive
FAB9
  Potency: inactive
JCK
  Potency: inactive
PC49
  Potency: inactive

## NC[C@@H]1O[C@@H](O[C@H]2[C@H](O)[C@H](O[C@@H]3O[C@H](CO)[C@@H](O)[C@H](N)[C@@H]3O)[C@@H](N)C[C@H]2N)[C@H](N)C[C@@H]1O
[1]
  outcome: inactive
[2]
  activity change, negative = inhibition: -7.92% (inactive)
[3]
  outcome: inactive
[10]
  Potency: inactive
[4]
  outcome: inactive
[5]; at 25.7 µM (top of the series)
  activity change, negative = inhibition: -2.29% (inactive)
[5]; [13]
  max response: -4.83%
[5]; [14]
  max response: -6.77%
[7]
  Potency: inactive
[8]
  outcome: inactive
[9]; [15]
  activity, negative = inhibition: 9.72% (inactive)
[9]; [16]
  activity, negative = inhibition: 18.7% (inactive)
C2A
  Potency: inactive
CP191
  Potency: inactive
CP247
  Potency: inactive
CP250
  Potency: inactive
CP256
  Potency: inactive
FAB9
  Potency: inactive
JCK
  Potency: inactive
PC49
  Potency: inactive

## O=C(N[C@@H](CO)[C@@H](O)c1ccc([N+](=O)[O-])cc1)C(Cl)Cl
[1]
  outcome: inactive
[2]
  activity change, negative = inhibition: -12.6% (inactive)
[3]
  outcome: inactive
[10]
  Potency: inactive
[4]
  outcome: inactive
[5]; at 25.7 µM (top of the series)
  activity change, negative = inhibition: -1.53% (inactive)
[5]; [13]
  max response: 11.1%
[5]; [14]
  max response: 8.81%
[6]
  Potency: inactive

## COc1cc(C2Oc3cc(C4Oc5cc(O)cc(O)c5C(=O)C4O)ccc3OC2CO)ccc1O (centres undefined)
[1]
  outcome: inactive
[2]
  activity change, negative = inhibition: 22.6% (inactive)
[3]
  outcome: inactive
[5]; at 57.5 µM (top of the series)
  activity change, negative = inhibition: 18.7% (inactive)
[5]; [13]
  max response: 5.37%
[5]; [14]
  max response: 24.8%

## CCC(=O)O[C@@]1(C(=O)SCF)[C@@H](C)C[C@H]2[C@@H]3C[C@@H](F)C4=CC(=O)C=C[C@@]4(C)[C@]3(F)[C@@H](O)C[C@]21C
[1]
  outcome: inactive
[2]
  activity change, negative = inhibition: -22.7% (inactive)
[3]
  outcome: inactive
[10]
  Potency: inactive
[4]
  outcome: inactive
[5]; at 25.7 µM (top of the series)
  activity change, negative = inhibition: 1.23% (inactive)
[5]; [13]
  max response: -7.35%
[5]; [14]
  max response: -5.95%
[7]
  Potency: inactive
[8]
  outcome: inactive
C2A
  Potency: inactive
CP247
  Potency: inactive
CP250
  Potency: inactive
CP256
  Potency: inactive
JCK
  Potency: inactive

## C[C@H](CCC(=O)NCC(=O)O)[C@H]1CC[C@H]2[C@H]3[C@@H](C[C@@H](O)[C@]12C)[C@]1(C)CC[C@H](O)C[C@@H]1C[C@@H]3O
[1]
  outcome: inactive
[2]
  activity change, negative = inhibition: 15.3% (inactive)
[3]
  outcome: inactive
[11]
  Potency: > 20.6 µM (inactive)
[10]
  Potency: inactive
[4]
  outcome: inactive
[5]; at 25.7 µM (top of the series)
  activity change, negative = inhibition: 0.864% (inactive)
[5]; [13]
  max response: -1.04%
[5]; [14]
  max response: -0.773%
[6]
  Potency: inactive

## CC1(C)S[C@@H]2[C@H](NC(=O)C(N)c3ccccc3)C(=O)N2[C@H]1C(=O)O (some centres undefined)
[1]
  outcome: inactive
[2]
  activity change, negative = inhibition: -1.78% (inactive)
[3]
  outcome: inactive
[10]
  Potency: inactive
[4]
  outcome: inactive
[5]; at 25.7 µM (top of the series)
  activity change, negative = inhibition: -0.37% (inactive)
[5]; [13]
  max response: 8.14%
[5]; [14]
  max response: 6.97%
[6]
  Potency: inactive

## CCN1CCN(C(=O)N[C@H](C(=O)N[C@@H]2C(=O)N3[C@@H]2SC(C)(C)[C@@H]3C(=O)O)c2ccccc2)C(=O)C1=O
[1]
  outcome: inactive
[2]
  activity change, negative = inhibition: -2.87% (inactive)
[3]
  outcome: inactive
[10]
  Potency: inactive
[4]
  outcome: inactive
[5]; at 25.7 µM (top of the series)
  activity change, negative = inhibition: 0.264% (inactive)
[5]; [13]
  max response: -7.94%
[5]; [14]
  max response: -7.68%
[6]
  Potency: inactive

## Cc1ccsc1/C=C\C1=NCCCN1C
[1]
  outcome: inactive
[3]
  outcome: inactive
[12]
  Potency: > 20.6 µM (inactive)
[11]
  Potency: > 20.6 µM (inactive)
[4]
  outcome: inactive
[5]; at 25.7 µM (top of the series)
  activity change, negative = inhibition: -1.64% (inactive)
[5]; [13]
  max response: -9.18%
[5]; [14]
  max response: -10.2%
[7]
  Potency: inactive
[8]
  outcome: inactive
[9]; [15]
  activity, negative = inhibition: 10.5% (inactive)
[9]; [16]
  activity, negative = inhibition: 9.61% (inactive)
C2A
  Potency: inactive
CP191
  Potency: inactive
CP247
  Potency: inactive
CP250
  Potency: inactive
CP256
  Potency: inactive
FAB9
  Potency: inactive
JCK
  Potency: inactive
PC49
  Potency: inactive

## C[C@H](CCC(=O)O)[C@H]1CC[C@@H]2[C@@H]3[C@@H](O)C[C@H]4C[C@@H](O)CC[C@@]4(C)[C@H]3CC[C@@]21C
[1]
  outcome: inactive
[2]
  activity change, negative = inhibition: 14.2% (inactive)
[3]
  outcome: inactive
[10]
  Potency: inactive
[4]
  outcome: inactive
[5]; at 25.7 µM (top of the series)
  activity change, negative = inhibition: -0.554% (inactive)
[5]; [13]
  max response: -2.48%
[5]; [14]
  max response: -0.386%
[6]
  Potency: inactive
[7]
  Potency: inactive
[8]
  outcome: inactive
C2A
  Potency: inactive
CP191
  Potency: inactive
CP247
  Potency: inactive
CP250
  Potency: inactive
CP256
  Potency: inactive
FAB9
  Potency: inactive
JCK
  Potency: inactive
PC49
  Potency: inactive

## C[N+]1(C)CC[C@@H](OC(=O)[C@@](O)(c2ccccc2)C2CCCC2)C1
[1]
  outcome: inactive
[2]
  activity change, negative = inhibition: -43.8% (active)
[3]
  outcome: inactive
[4]
  outcome: inactive
[5]; at 25.7 µM (top of the series)
  activity change, negative = inhibition: -2.8% (inactive)
[5]; [13]
  max response: -7.92%
[5]; [14]
  max response: -10.3%
[6]
  Potency: inactive

## CC[C@]1(c2ccccc2)NC(=O)N(C)C1=O
[1]
  outcome: inactive
[2]
  activity change, negative = inhibition: -14.9% (inactive)
[3]
  outcome: inactive
[10]
  Potency: inactive
[4]
  outcome: inactive
[5]; at 25.7 µM (top of the series)
  activity change, negative = inhibition: 0.43% (inactive)
[5]; [13]
  max response: 11.1%
[5]; [14]
  max response: 11.3%
[6]
  Potency: inactive
